Compounds with a hit are over-represented: about 3.4% of the library has one in this group of screens.
MITF primary – human MITF inhibition, primary screen; AID 1259374; 0.91% of 650,000 active; AlphaScreen MITF homodimerization, bead proximity signal; inhibition, % at 2.6 µM; O75030; in the data active means inhibition above about 50%;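 further: 0% = vehicle wells with protein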
TEAD-YAP block – TEAD-YAP interaction inhibition | HEK-TIYL cells, TEAD-Gal4/YAP UAS-luciferase luminescence | inhibition, % at 9.12 µM | 1.4% of 640,000 active; in the data active means inhibition above about 32%;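 further: 0% = median of test compound wells and 100% = reference inhibitor wells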
GPR151 activ – human GPR151 activation; Q8TDV0; PathHunter beta-arrestin GPR151 cells, luminescence; activation, % at 11.2 µM; 1% of 650,000 active; in the data active means activation above about 4.9%;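 further: 0% = median of compound wells and 100% = cells with positive control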
FBW7 activator – human FBW7 E3 ligase activation, primary screen | 0.13% of 650,000 active | AlphaScreen FBW7–phospho-cyclin E peptide binding, activator screen | Q969H0 | normalized activity (activation), % at 26.1 µM; in the data active means normalized activity above about 1.9%;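 further: purified mutant Fbw7 with reduced substrate affinity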
Target sequence (Q969H0 whole entry, looked up): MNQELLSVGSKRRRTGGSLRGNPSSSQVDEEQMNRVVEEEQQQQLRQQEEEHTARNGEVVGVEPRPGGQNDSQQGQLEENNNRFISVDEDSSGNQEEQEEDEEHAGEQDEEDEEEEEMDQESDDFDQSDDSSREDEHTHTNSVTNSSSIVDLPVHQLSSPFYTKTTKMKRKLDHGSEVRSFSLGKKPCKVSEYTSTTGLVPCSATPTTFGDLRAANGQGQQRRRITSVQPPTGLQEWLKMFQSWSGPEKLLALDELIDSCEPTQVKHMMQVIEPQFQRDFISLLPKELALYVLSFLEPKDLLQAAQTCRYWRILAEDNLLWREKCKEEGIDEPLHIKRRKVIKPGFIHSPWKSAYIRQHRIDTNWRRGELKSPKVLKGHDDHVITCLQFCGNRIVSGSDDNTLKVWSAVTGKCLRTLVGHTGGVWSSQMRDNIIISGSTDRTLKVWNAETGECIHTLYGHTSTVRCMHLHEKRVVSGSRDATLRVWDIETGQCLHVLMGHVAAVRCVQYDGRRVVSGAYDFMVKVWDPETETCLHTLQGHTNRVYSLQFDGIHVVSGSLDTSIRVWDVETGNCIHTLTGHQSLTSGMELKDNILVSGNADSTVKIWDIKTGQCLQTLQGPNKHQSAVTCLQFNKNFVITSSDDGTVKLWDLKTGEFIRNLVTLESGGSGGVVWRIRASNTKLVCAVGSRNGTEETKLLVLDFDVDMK
GPR151 conf act – human GPR151 activation, confirmation screen; shares compounds with GPR151 activ; GPR151 PathHunter beta-arrestin cells, luminescence, 90 min; % of EA-reagent control over plate median; activation, % at 11.2 µM; 6,700 tested, under 10 active;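 active means mean percent activation across replicates above the confirmation screen cutoff of 4.91%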
GPR119 ag – activates human GPR119 in a GPR151 counter-screen; shares compounds with GPR151 activ; GPR119 PathHunter beta-arrestin cells, luminescence, 90 min; 0 = compound-well median, 100 = enzyme-acceptor control; activation, % at 11.2 µM; 0.3% of 6,700 active; AID 1508611;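 active means mean percent activation in the counterscreen above 29.09%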;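 further: counterscreen on off-target GPR119 to flag nonselective hits from the GPR151 activator screen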
An asterisk follows results filed as active; · = not tested or not shown; ! = a repeat was not active.

SMILES | MITF primary | TEAD-YAP block | GPR151 activ | FBW7 activator | GPR151 conf act | GPR119 ag
CCCOc1ccc(/C=C/C(=O)Nc2ccc(S(=O)(=O)Nc3cc(C)nc(C)n3)cc2)cc1OC | -3.9 | -7.5 | -1.6 | -0.2 | · | ·
O=C(NC1CC1)c1cccc(Nc2ccc(-n3ccnc3)cc2)c1 | 7.2 | -0.5 | 6.2* | -0.1 | 0.8 | -3.1
COc1ccc(-c2noc(CN3CCN(c4ccccc4)CC3C)n2)c(OC)c1OC (stereo unspecified) | 11.7 | -4.7 | 4.9* | 0.1 | 1.0 | 6.0
Nc1cc(C(=O)OCC(=O)Nc2cccc(S(N)(=O)=O)c2)ccc1Cl | 9.2 | 1.9 | 6.4* | -0.1 | 0.4 | -2.7
CCNC(=O)C(=O)Nc1cccc2ccccc12 | -27.7 | -6.4 | 0.2 | 0.0 | · | ·
CC(C)(C)CC(=O)Nc1ccccc1[N+](=O)[O-] | 0.7 | -5.5 | 7.0* | 0.0 | 0.4 | 3.5
O=C(NNC(=O)C12CC3CC(C1)CC(c1ccccc1)(C3)C2)c1ccncc1 | -2.4 | 2.3 | 6.0* | -0.2 | -0.3 | 0.5
COc1ccc(N2C(=O)CC(NC34CC5CC(CC(C5)C3)C4)C2=O)cc1 (stereo unspecified) | -8.4 | 8.4 | 5.5* | 0.2 | 0.1 | -5.2
CCC(SCC(=O)Nc1ccc2ccccc2c1)C(=O)Nc1ccc(C(C)=O)cc1 (stereo unspecified) | -24.2 | -30.4 | -1.1 | -0.2 | · | ·
Cc1nc(C(C)Nc2nncc(-c3ccccc3C)n2)n[nH]1 (stereo unspecified) | -2.3 | 1.7 | 0.7 | 0.0 | · | ·
CC/C(C)=N/NC(=O)c1ccc(C(=O)N/N=C(\C)CC)cc1 | -16.9 | 4.3 | 8.3* | 0.1 | -0.2 | 5.6
CCCOc1ccc(/C=N/NC(=O)Cc2cn3ccsc3n2)c(O)c1 | 1.5 | -22.8 | 0.1 | -0.2 | · | ·
CC(C(O)c1ccc(O)cc1)N1CCC(Cc2ccccc2)CC1 (stereo unspecified) | 26.5 | -2.7 | 10.4*! | -0.1 | 1.6 | 9.9
COc1ccc(Nc2nc(-c3c[nH]c4ccccc34)cs2)cc1 | 15.6 | -14.6 | 5.4* | -0.1 | 0.0 | -3.1
O=C(OCc1ccccc1)c1ccc(OC(=O)c2cc3ccccc3oc2=O)cc1 | -19.0 | 10.8 | 6.6* | 0.1 | -0.2 | -2.0
NC(=O)COC(=O)/C=C/c1ccc(Cl)cc1 | 3.1 | 3.1 | 5.6* | 0.0 | 0.4 | 0.0
CCOc1cc(C)c(S(=O)(=O)N2CCCC2)cc1C | -32.4 | -4.7 | 6.7* | 0.2 | -0.3 | -3.1
O=C(CCSc1nc(-c2ccco2)cc(C(F)(F)F)n1)NCc1ccco1 | 1.3 | 7.3 | 1.6 | 0.0 | · | ·
O=C(COc1ccc(N2C(=O)C3C4C=CC(C5CC45)C3C2=O)cc1)c1ccc(F)cc1 (stereo unspecified) | 5.8 | 2.4 | 0.7 | -0.1 | · | ·
COc1ccc(Cl)cc1NC(=O)c1cc(S(=O)(=O)N2CCCCCC2)ccc1F | -6.1 | 1.5 | 5.7* | 0.1 | -0.3 | -9.3
C/C(=N\NC(=O)CCc1ccccc1)c1ccc(Br)cc1 | 0.8 | 0.8 | 5.9* | 0.0 | 0.6 | 6.2
Cc1ccccc1C(=O)n1cnc2cc([N+](=O)[O-])ccc21 | -259.3 | 7.2 | 7.1* | -0.2 | 0.7 | -1.3
CCCCc1ccc(NC(=O)CN2C(=O)CCS(=O)(=O)c3ccccc32)cc1 | -12.0 | -9.7 | 1.5 | -0.2 | · | ·
O=C(CN1C(=O)c2cccc([N+](=O)[O-])c2C1=O)OCc1ccc(Cl)cc1 | 2.2 | -1.0 | 7.3* | 0.6 | -0.2 | -8.2
Cc1ccc2c(=O)cc(-c3cc(C(=O)O)cc4c3OCOC4)oc2c1 | 13.7 | 9.8 | -0.4 | 0.4 | · | ·
SMILES | MITF primary | TEAD-YAP block | GPR151 activ | FBW7 activator | GPR151 conf act | GPR119 ag
COc1ccccc1NS(=O)(=O)c1ccc2nc(CCl)[nH]c2c1 | -9.6 | 2.6 | 7.0* | 0.3 | 0.2 | -2.6
CCCN(CCC)CCCn1cnc2c([nH]c3ccc(OC)cc32)c1=O | -4.2 | -1.4 | 5.1* | -0.2 | 0.3 | 4.9
COc1ccc(/C=c2\sc3nc(-c4ccncc4)nn3c2=O)cc1OC | 20.5 | 12.1 | -1.4 | 0.5 | · | ·
Cc1ccc2cccc(OS(=O)(=O)c3ccccc3C)c2n1 | -4.0 | 5.9 | 1.7 | 0.6 | · | ·
CC1(C)Cc2ccccc2/C(=C/C(=O)Nc2ccc(Cl)cc2)N1 | 5.4 | -1.9 | -0.9 | 0.1 | · | ·
CCCNc1nc(Nc2ccncn2)nc2c1ncn2C1CCCCC1 | 9.7 | -47.5 | 4.9* | 0.2 | 0.0 | 13.0
CCOC(=O)/C(=C\c1ccco1)NC(=O)c1ccccc1I | 10.8 | 9.1 | 12.3* | 0.0 | -0.2 | 5.6
O=C(Nc1ccc(I)cc1)Nc1ccc2c(c1)OCO2 | -1.0 | -29.9 | 5.8* | 0.0 | -0.8 | -11.9
Cc1cc(C)n2c(SCCO)nnc2n1 | 8.5 | 9.5 | 5.6* | 0.1 | 0.5 | -6.1
CCCCN(CC)C(=O)Cn1cnc2sc3c(c2c1=O)CCCC3 | 9.0 | -4.1 | 0.7 | -0.1 | · | ·
Cc1ccc(NC(=O)CSc2nc3[nH]ncc3c(=O)n2-c2ccc(Br)cc2)cc1Cl | -7.0 | 22.2 | 7.5* | -0.1 | 0.2 | 9.5
CCOC(=O)c1c(-c2ccccc2)oc2ccc(OCc3ccc(C(=O)OC)cc3)cc12 | -2.7 | -2.0 | 11.9* | 0.0 | 0.3 | 17.9
CCc1nc2sc(C(=O)OC)c(N)c2c2c1CCCC2 | -15.2 | -4.2 | 0.9 | 0.0 | · | ·
Cc1cccc(-n2ncc3c(N(CC(C)C)CC(C)C)ncnc32)c1 | -0.2 | -12.2 | 1.8 | 0.0 | · | ·
N#Cc1ccc(NN2C(=O)c3ccccc3C2=O)c([N+](=O)[O-])c1 | -0.3 | 8.9 | 1.0 | 0.0 | · | ·
CN(C(=O)c1ccc2c(c1)C(=O)c1ccccc1-2)c1ccc([N+](=O)[O-])cc1 | 17.1 | 2.9 | 1.5 | 0.6 | · | ·
CCN1CCN(C(=O)C(CC(C)C)N2Cc3ccccc3C2=O)CC1 (stereo unspecified) | 0.7 | -4.5 | 5.5* | -0.1 | 0.0 | -1.8
O=C1NC(=S)NC(=O)C1=Cc1cc(Cl)ccc1OCc1ccc([N+](=O)[O-])cc1 | -9.9 | -30.8 | 1.2 | 0.0 | · | ·
OC[C@H]1O[C@@H](Oc2cc(O)cc(/C=C/c3ccc(O)cc3)c2)[C@H](O)[C@@H](O)[C@@H]1O | 4.6 | 11.5 | 2.1 | -0.1 | · | ·
O=C(CSCc1c(Cl)cccc1Cl)N1CCCCC1 | 6.3 | 1.1 | 6.1* | -0.2 | 0.4 | -0.3
COc1ccc(CNc2nc(Nc3ccc(N4CCOCC4)cc3)nc3nc[nH]c23)cc1 | 0.9 | -16.4 | 1.3 | -0.1 | · | ·
CN1CCC(N(C)Cc2cc([N+](=O)[O-])ccc2O)CC1 | 10.5 | 1.7 | 6.0* | -0.2 | 0.5 | 0.6

Screening results as filed in PubChem BioAssay.
